Sampled rows, rich in hits. Any-hit rate of the full collection: about 4.7%.
D1 agonist = Allosteric Agonists of the Human D1 Dopamine Receptor: qHTS; D(1A) dopamine receptor (Homo sapiens), P21728; HEK293 T-REx D1 cells, calcium flux, agonist mode; activation, % at 2 µM; actives 1% (n = 360,000); AID 504660, 2011
Target sequence (P21728 whole entry, looked up): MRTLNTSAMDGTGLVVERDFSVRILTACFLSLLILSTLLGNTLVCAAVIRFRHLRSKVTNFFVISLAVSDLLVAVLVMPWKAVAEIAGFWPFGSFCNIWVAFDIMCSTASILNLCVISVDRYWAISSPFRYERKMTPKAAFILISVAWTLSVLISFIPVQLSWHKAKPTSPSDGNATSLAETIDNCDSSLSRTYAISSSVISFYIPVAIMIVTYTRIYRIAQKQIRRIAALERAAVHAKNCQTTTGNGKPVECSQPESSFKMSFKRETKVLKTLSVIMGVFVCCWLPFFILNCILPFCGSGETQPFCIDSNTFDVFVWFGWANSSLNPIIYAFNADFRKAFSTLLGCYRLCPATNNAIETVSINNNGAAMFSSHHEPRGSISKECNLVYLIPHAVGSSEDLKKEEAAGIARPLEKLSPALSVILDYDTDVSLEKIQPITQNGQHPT
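Inducible HEK293 T-REx D1 cells, force-coupled to calcium signalling, were plated at 4000 cells/well with tetracycline and held overnight at 30 C. After no-wash calcium dye loading, compound-evoked calcium rise over 180 s flagged agonists.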
D1 antag = Antagonist of Human D 1 Dopamine Receptor: qHTS. D(1A) dopamine receptor (Homo sapiens), P21728. actives 3.2% (n = 360,000). AID 504652, 2011. activity change, negative = inhibition, % at 10 µM. HEK293 TREx D1 cells, calcium flux, dopamine EC80; hits give low values; in the data active = activity change below about -30%
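Antagonism measured as reduced calcium response to an EC80 dopamine addition following 180 s compound pre-read; cells were inducible HEK293 Trex D1 plated overnight at 30 C, read kinetically at 1 cycle/sec.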
TRHR enhancer = qHTS for Small Molecule Agonists and Allosteric Enhancers of Human TRH Receptor: Primary Screen for Enhancers. TRHR cells, fluo-8 calcium fluorescence, EC20 TRH enhancement. enhancement, % at 2 µM. Thyrotropin-releasing hormone receptor (Homo sapiens), P34981. actives 0.66% (n = 360,000). AID 493056, 2011; in the data active = enhancement above about 30%
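Enhancer read-out: after compound pinning and an initial kinetic agonist-mode read, an EC20 of TRH (10 nM final) was injected and fluo-8 calcium signal (Ex 480/Em 530) followed at 1 s/cycle for 100 cycles in TRHR-expressing cells.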
D1 potentiator = Potentiators of Human D1 Dopamine Receptor: qHTS | HEK293 TREx D1 cells, calcium flux, dopamine EC20 potentiation | potentiation, % at 10 µM | actives 0.036% (n = 360,000) | AID 504651, 2011; in the data active = potentiation above about 30%
TRHR ag = qHTS for Small Molecule Agonists and Allosteric Enhancers of Human TRH Receptor: Primary Screen for Agonists; Thyrotropin-releasing hormone receptor (Homo sapiens), P34981; TRHR cells, calcium flux fluo-8, FDSS agonist mode; activation, % at 2 µM; actives 0.18% (n = 360,000); AID 493084, 2011
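Agonist-mode FDSS calcium read (Ex 480/Em 530, 1 s cycles) in 1536-well TRHR cells with fluo-8 dye, after 10-cycle baseline and 23 nL compound addition; TRH at EC20 (10 nM final) added afterwards for the enhancer phase.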
Each line names hits and unclear results; the compound was inactive in the other large screens. Rule as the data show it, unless noted: active = activation above about 30%; inactive = the rest.

Cc1ccc(S(=O)(=O)NCC2CCC(C(=O)NCc3ccccn3)CC2)cc1 (centres undefined)	none
C/C(Cn1cnc([N+](=O)[O-])n1)=N\NC(=O)c1ccccc1	none
CCOC(=O)c1oc2ccc(S(=O)(=O)n3nc(-c4cc(OCC)c(OCC)c(OCC)c4)cc3N)cc2c1C	none
Cc1ccc(CC2CC(=O)N(CCc3ccc4c(c3)OCO4)C2=O)cc1 (centres undefined)	D1 antag -31
Nc1cnn(Cc2ccc(F)cc2)c1	none
CCC(C)c1ccccc1NC(=O)COC(=O)C1=COCCO1 (centres undefined)	none
C/C(=N\OCC(=O)OCC(=O)Nc1cc(S(C)(=O)=O)ccc1Cl)c1ccc2c(c1)OCO2	none
COc1ccc(NC(=O)c2ccc3ncsc3c2)cc1	TRHR enhancer 35
O=C(CSc1ccc([N+](=O)[O-])cn1)Nc1cc(C(F)(F)F)ccc1N1CCOCC1	none
Cc1ccc2c(c1)N(C(=O)C1CCN(S(=O)(=O)c3c(C)noc3/C=C/c3ccccc3F)CC1)CCO2	D1 antag -38.6
COc1ccc(NC(=O)c2oc3ccc(S(=O)(=O)N(C)C4CCCCC4)cc3c2C)cc1Cl	D1 antag -30.2
O=C(Nc1ccc2c(c1)CCCN2C(=O)c1cccs1)c1c(F)cccc1F	none
Oc1ccc(C[C@H]2CNCCN2CCC23CC4CC(CC(C4)C2)C3)cc1	none
N#CCc1nc2ccc(S(=O)(=O)N3CCOCC3)cc2s1	D1 agonist 39, TRHR ag 35
O=C(c1ccc(F)cc1)C1CCN(C(=O)Nc2ccc(F)cc2)CC1	D1 antag -30
Cc1ccc2sc(N(CCCN(C)C)C(=O)CN3C(=O)c4ccccc4C3=O)nc2c1C	D1 agonist 46
COC1CCCN(C(=O)c2cccc(OC3CCN(S(C)(=O)=O)CC3)c2)C1 (centres undefined)	none
COc1ccc(C(C)=O)c(Oc2cc(NN3CCCCC3)c([N+](=O)[O-])cc2[N+](=O)[O-])c1	none
O=C(Nc1ccccn1)C1CCN(S(=O)(=O)c2ccc3c(c2)OCCCO3)CC1	none
COCCCNC(=S)N1CCN(c2nc(-c3ccccc3)cs2)CC1	D1 antag -33.2
Cc1nonc1OCCN1CCN(c2ccc([N+](=O)[O-])cc2)CC1	D1 antag -40
CC1=C(C(=O)Nc2cc(Cl)ccc2C)C2(CCCCC2)OC1=O	D1 agonist 32
Cc1nn(-c2ccc(N3CCCC3)nn2)c(C)c1CCC(=O)NCc1ccc(OC(C)C)cc1	none
O=C(Nc1ccccc1)N1CCCN(c2ccc(C(F)(F)F)cc2[N+](=O)[O-])CC1	none
COc1ccc([C@H]2CC(=O)C=C(c3ccc(O)cc3)C2)cc1OC	D1 antag -86
O=C(Nc1ccc2c(c1)CCCN2C(=O)c1cccs1)c1c(F)cccc1Cl	D1 antag -44.1
CC[C@@H]1C=C(C)C[C@H](C)C[C@H](OC)[C@H]2O[C@@](O)(C(=O)C(=O)N3CCCC[C@H]3C(=O)O[C@H](/C(C)=C/[C@@H]3CC[C@@H](O)[C@H](OC)C3)[C@H](C)[C@@H](O)CC1=O)[C@H](C)C[C@@H]2OC	D1 agonist 32.4
CN(Cc1ccccc1)C(=O)c1nc2ccccn2c1CNCCn1cccn1	TRHR enhancer 34.4
O=C(C1=NN(c2ccccc2)C2C(=O)N(c3ccccc3Cl)C(=O)C12)c1ccccc1 (centres undefined)	D1 agonist 193, TRHR ag 58
COc1ccc(CNCCc2ccc(Cl)cc2)cc1OCc1ccccc1	D1 agonist 57.6
CC(NC(=O)C1CCN(C(=O)N2CCOc3ccc(Cl)cc32)CC1)c1ccccc1 (centres undefined)	none
Cc1ccc(C(CNC(=O)Nc2ccc(Cl)cc2)N2CCN(C)CC2)cc1 (centres undefined)	D1 antag -44
CC(=O)Oc1ccccc1C(=O)Oc1ccccc1C(=O)O	none
COCCCNC(=O)Cn1c(=O)n(-c2ccc(Cl)cc2)c(=O)c2c3c(sc21)CCCCC3	none
COc1ccc(C(CCNCc2ccc(OC(C)C)cc2)C(C)C)cc1 (centres undefined)	D1 agonist 31
COc1cc(/C=C2\SC(=S)N(NC(=O)c3ccncc3)C2=O)ccc1O	none
COc1ncnc(OC)c1S(=O)(=O)Nc1ccc(C(F)(F)F)cc1	D1 antag -31.2
c1cncc(CNc2ncnc3ccc(-c4ccco4)cc23)c1	D1 antag -76.9
CC(C)(C)C(=O)NC(=S)NNC(=O)c1ccc(-c2ccccc2)cc1	D1 agonist 262.4, TRHR ag 58.4 (no result: D1 antag)
CCC(=O)c1ccccc1OCCCn1cncn1	D1 antag -31
Cc1c(CCNC(=O)c2ccc(Br)o2)sc2nc(-c3ccc(F)cc3)nn12	none (no result: D1 antag)
CN(C)S(=O)(=O)c1ccc(NCC2COc3ccccc3O2)c([N+](=O)[O-])c1 (centres undefined)	none
Cc1ccccc1OCC(=O)Nc1ccc(S(=O)(=O)N(Cc2ccccc2)c2ccccc2)cc1	D1 antag -51
CCOC(=O)c1c(C)c(C(=O)NCCc2ccc(OC)cc2)c(C)n1C	none
CC(=O)Nc1ccc(OS(=O)(=O)c2c(C)cc(C)cc2C)cc1	D1 antag -66
COc1cc(NC(=O)c2cccc([N+](=O)[O-])c2C)ccc1NC(=O)c1ccco1	D1 antag -36
CC1(C)CC(=O)C(=Cc2cn(-c3ccccc3)nc2-c2ccc(Cl)cc2)C(=O)C1	D1 agonist 59.5
C/C(=N\NC(=O)c1cccc(N/N=C(\C)c2ccccc2)c1)c1ccccc1	none
COc1ccc(C2c3c(n(C)c4ccccc34)C(=O)N2CC(=O)Nc2cccc(Cl)c2)cc1 (centres undefined)	none
COc1cc(NC(=O)Cn2c(=O)n(CC(=O)NCCc3ccc(OC)c(OC)c3)c(=O)c3sccc32)cc(OC)c1	none
CCOc1ccc(CCNC(=O)COC(=O)c2ccc(S(C)(=O)=O)cc2)cc1OCC	none
Cc1ccccc1OCc1nnc(SCc2cc(=O)c3cccc(F)c3[nH]2)n1C	none
Cc1oc2ccc(NS(=O)(=O)c3ccc(F)cc3)cc2c1C(=O)O	none
CCC(C)NS(=O)(=O)c1ccc(NC(=O)c2ccc([N+](=O)[O-])cc2Cl)cc1 (centres undefined)	D1 antag -30.9
Cc1ccc(NC(=S)NCC2CCN(C(C)c3ccccc3)C2)cc1 (centres undefined)	none
COc1ccc2nc(C)cc(Nc3ccccc3O)c2c1	D1 antag -35
CCOc1ccc(C(=O)C(C)OC(=O)c2nc(Cl)ccc2Cl)cc1 (centres undefined)	D1 agonist 35.2
CCC(=O)N(CCC(c1ccccc1)c1ccc2c(c1)OCO2)Cc1ccc(OC(C)C)cc1 (centres undefined)	D1 antag -53.5
